In all, about 3,700 compounds went through this assay and fewer than 10 were called active. How the calls were made is not given here. These entries were drawn from the full list.
Experiment: NMR binding screen, influenza A RNA promoter, Kd (AID 1637)
Conditions: NMR binding to influenza A RNA promoter

Structure (SMILES)	Kd
Cc1ccc(-c2nn3c(C)nnc3s2)cc1N	> 4 mM (inactive)
NC(=O)C1CCN(S(=O)(=O)c2ccccc2)CC1	> 4 mM (inactive)
NS(=O)(=O)c1ccc(NC(=O)C(F)(F)F)cc1	> 4 mM (inactive)
c1ccc(CCN2CCN(CCc3ccccn3)CC2)nc1	> 4 mM (inactive)
Cc1cccc(N2C(=O)CC(=O)NC2=O)c1	> 4 mM (inactive)
COc1ccc(-c2c(O)c3c(OC)c4c(cc3oc2=O)OC(C)(C)CC4)cc1	> 4 mM (inactive)
Cc1ccc(SCc2cc(=O)n3[nH]cnc3n2)cc1	> 4 mM (inactive)
COC(=O)c1ccc2nc[nH]c2c1	> 4 mM (inactive)
[O-][n+]1onc2c1CCc1c-2nc(-c2ccccc2)n1O	> 4 mM (inactive)
CC1=C/C(=C\c2c(O)[nH]c(=O)[nH]c2=O)C(C)=N1	> 4 mM (inactive)
CN(C)S(=O)(=O)NCc1ccc2c(c1)OCO2	> 4 mM (inactive)
CS/C(N)=C\C(C)=O	> 4 mM (inactive)
CSc1ncc(C(=O)O)n1Cc1ccccc1	> 4 mM (inactive)
Cc1ccc(/C=C2/C(=O)N=C(N)N2C)s1	> 4 mM (inactive)
CC(=O)Nc1cccc(NC(=O)c2cccnc2)c1	> 4 mM (inactive)
CC(C)=NNC(=O)C(=O)NC(C)(C)C	> 4 mM (inactive)
NC1=NC(=O)/C(=C/c2ccccc2[N+](=O)[O-])S1	> 4 mM (inactive)
C=C(C)[C@@H]1CC[C@]2(CO)CC[C@]3(C)[C@H](CCC4[C@@]5(C)CC[C@H](O)C(C)(C)C5CC[C@]43C)C12 (some centres not stated)	> 4 mM (inactive)
Oc1ccc(C2SCCS2)cc1	> 4 mM (inactive)
Nc1ccc2nsnc2c1	> 4 mM (inactive)
CS(=O)(=O)N1CCN(C(=O)Cc2cccs2)CC1	> 4 mM (inactive)
Nc1oncc1-c1ccccn1	> 4 mM (inactive)
CC(=O)Nc1cc(C(N)=O)cc(C(N)=O)c1	> 4 mM (inactive)
Cn1nnc2cc(C(=O)Nc3cccnc3)ccc21	> 4 mM (inactive)

Structure (SMILES)	Kd
CNS(=O)(=O)c1cccs1	> 4 mM (inactive)
COc1ccc2c(c1)c1n[nH]c(=S)nc1n2C	> 4 mM (inactive)
CCOC(=O)c1ccc2c(c1)nnn2C	> 4 mM (inactive)
CC(C)=NNC(=O)C(=O)Nc1ccc(F)cc1	> 4 mM (inactive)
O=C(O)CSCc1ccc(Cl)cc1	> 4 mM (inactive)
Cc1ccccc1C(=O)Nn1cnnc1	> 4 mM (inactive)
Cc1cc(=O)n2ncn(Cc3ccccc3)c2n1	> 4 mM (inactive)
CN(c1ccccc1C(=O)N1CCCC1)S(C)(=O)=O	> 4 mM (inactive)
CNC(=O)CC1Sc2ccccc2NC1=O (configuration not stated)	> 4 mM (inactive)
O=P(c1ccccc1)(c1ccccc1)C1CCOCC1	> 4 mM (inactive)
O=C(Cc1ccc(F)cc1)Nc1ncccn1	> 4 mM (inactive)
CCc1noc(C)c1C(=O)N1CCCC1	> 4 mM (inactive)
c1cnc(N2CCNCC2)nc1	> 4 mM (inactive)
O=C(Nc1cccnc1)N1CCOCC1	> 4 mM (inactive)
Cc1ccccc1NC(=O)C1CC(=O)N=C(N)S1 (configuration not stated)	> 4 mM (inactive)
O=C(NCc1cccc(Cl)c1)c1cnccn1	> 4 mM (inactive)
CC(C)C(C)/C=C/C(C)[C@H]1CCC2C3=CCC4CC(=O)CC[C@]4(C)C3CC[C@@]21C (some centres not stated)	> 4 mM (inactive)
NC(=O)C1CCN(C(=O)c2ccccc2)CC1	> 4 mM (inactive)
S=C(c1ccc(N2CCOCC2)cc1)N1CCOCC1	> 4 mM (inactive)
COc1ccc(-c2c(OC)c3c(OC)c4c(cc3oc2=O)OC(C)(C)C=C4)cc1	> 4 mM (inactive)
C(=N\c1nccs1)/c1cccnc1	> 4 mM (inactive)
O=C1CNc2cc(C(=O)O)ccc2N1	> 4 mM (inactive)
NC(C(=O)O)C(O)c1ccccc1 (configuration not stated)	> 4 mM (inactive)
NC1CS(=O)(=O)CC1O (configuration not stated)	> 4 mM (inactive)

Structure (SMILES)	Kd
CC1(c2ccncc2)NC(=O)NC1=O (configuration not stated)	> 4 mM (inactive)
Cc1cc(OC(=O)c2ccco2)c([N+](=O)[O-])c(=O)[nH]1	> 4 mM (inactive)
CCSc1nc(N)c(NC(=O)c2ccco2)c(=O)[nH]1	> 4 mM (inactive)
O=C(NCc1ccc2c(c1)OCO2)c1cccs1	> 4 mM (inactive)
O=c1c2ccccc2oc2ccc(O)cc12	> 4 mM (inactive)
NS(=O)(=O)c1ccc(NC(=O)C2CC2)cc1	> 4 mM (inactive)
COc1nc(N2CCOCC2)nc(N)c1[N+](=O)[O-]	> 4 mM (inactive)
Cc1ccc(SCc2nc(-c3ccncc3)no2)cc1	> 4 mM (inactive)
O=S1(=O)NC(=NCc2ccco2)c2ccccc21	> 4 mM (inactive)
Cc1cc(N2C(=O)CCC2=O)n(-c2ccccc2)n1	> 4 mM (inactive)
CCC1(CC)C(=O)N=C(N)NC1=O	> 4 mM (inactive)
O=c1[nH]cc(NCc2ccco2)c(=O)[nH]1	> 4 mM (inactive)
NC(=O)Cn1nnc(-c2ccc(C(F)(F)F)cc2)n1	> 4 mM (inactive)
COc1cc(OC)c2c(=O)c(OC)c(-c3ccc(OC)c(OC)c3)oc2c1	> 4 mM (inactive)
O=C(NCc1ccccc1Br)c1ccco1	> 4 mM (inactive)
NS(=O)(=O)c1ccccc1Cl	> 4 mM (inactive)
Cc1cc(=O)oc2cc3c(cc12)OCCO3	> 4 mM (inactive)
Cc1nc(NC2=NCCC(=O)N2)nc2ccccc12	> 4 mM (inactive)
COc1ccc(S(=O)(=O)N2CCOCC2)cc1C(C)C	> 4 mM (inactive)
CCOC(=O)C1CCNCC1	> 4 mM (inactive)
OCCCc1nc2ccc(C(F)(F)F)cc2[nH]1	> 4 mM (inactive)
CN1C(=O)C2CC=C(Cl)CC2C1=O (configuration not stated)	> 4 mM (inactive)
NC(=O)C1CCN(C(=O)c2ccccc2F)CC1	> 4 mM (inactive)
COc1cccc(N2CCNCC2)c1	> 4 mM (inactive)
